Assay outcomes from PubChem.
ClpP mod – qHTS Assay for Activators of ClpP | ATP-dependent Clp protease proteolytic subunit (Bacillus subtilis (strain 168)), P80244 | purified B. subtilis ClpP, FRET peptide cleavage, 20 min | Potency, µM (titrated, usually from 57.5 µM), for inactives: top-dose activity change, negative = active | 340,000 tested, 1.9% active; active means well fitted falling curve with a large enough effect; inconclusive means small, poorly fitted or top-dose-only effect; inactive means no such curve, though single readings can be large or run the other way; further: the source files actives as falling curves though it sought activators and does not explain the sign; nearly all actives have a fitted effect of over 65% in size
Target sequence (P80244 whole entry, looked up): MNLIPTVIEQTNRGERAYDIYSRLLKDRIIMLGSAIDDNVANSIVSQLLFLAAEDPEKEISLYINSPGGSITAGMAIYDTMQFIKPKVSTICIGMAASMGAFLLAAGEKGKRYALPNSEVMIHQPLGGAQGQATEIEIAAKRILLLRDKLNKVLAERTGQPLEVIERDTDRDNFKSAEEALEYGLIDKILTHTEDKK
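FRET quenching reversal measured ClpP activation: 10 microg/mL B. subtilis ClpP at pH 8 with the FRET-FV decapeptide, read at 430 nm after 320 nm excitation. The 20-min minus 0-min signal was scaled between DMSO/no-enzyme wells and ADEP (5.8 microM final).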
Rango-impB inh – qHTS Assay for Inhibitors of Rango (Ran-regulated importin-beta cargo) - Importin beta complex formation | Potency, µM (titrated, usually from 92.2 µM), inactives show top-dose inhibition of complex formation | Rango CFP/YFP FRET sensor + importin beta, 45 min | Importin subunit beta-1 (Homo sapiens), Q14974 | 340,000 tested, 0.031% active; calls by dose curve;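 further: 0% = DMSO wells and 100% = buffer wells lacking importin beta; nearly all actives have a fitted effect of over 15% in size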
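FRET biosensor Rango (snurportin 1 IBB between N-terminal EYFP and C-terminal Cerulean), 50 nM in PBS/1 mM DTT/0.02% Tween-20/0.1% BSA, preincubated 5 min RT with compound; 0.125 microM importin beta added, 45 min RT, CFP/YFP FRET ratio read.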
TDP1 inh – qHTS Assay for Inhibitors of Tyrosyl-DNA Phosphodiesterase (TDP1); Tyrosyl-DNA phosphodiesterase 1 (Homo sapiens), Q9NUW8; recombinant TDP1, AlphaScreen DNA substrate cleavage; Potency, µM (top dose mostly 130 µM), for inactives: at the highest dose activity change, negative = inhibition, most hits filed as inhibitors; 350,000 tested, 0.28% active; further: on the % scale 0 is the no-effect control and ±100 the full control effect; nearly all actives have a fitted effect of over 40% in size
Target sequence (Q9NUW8 whole entry, looked up): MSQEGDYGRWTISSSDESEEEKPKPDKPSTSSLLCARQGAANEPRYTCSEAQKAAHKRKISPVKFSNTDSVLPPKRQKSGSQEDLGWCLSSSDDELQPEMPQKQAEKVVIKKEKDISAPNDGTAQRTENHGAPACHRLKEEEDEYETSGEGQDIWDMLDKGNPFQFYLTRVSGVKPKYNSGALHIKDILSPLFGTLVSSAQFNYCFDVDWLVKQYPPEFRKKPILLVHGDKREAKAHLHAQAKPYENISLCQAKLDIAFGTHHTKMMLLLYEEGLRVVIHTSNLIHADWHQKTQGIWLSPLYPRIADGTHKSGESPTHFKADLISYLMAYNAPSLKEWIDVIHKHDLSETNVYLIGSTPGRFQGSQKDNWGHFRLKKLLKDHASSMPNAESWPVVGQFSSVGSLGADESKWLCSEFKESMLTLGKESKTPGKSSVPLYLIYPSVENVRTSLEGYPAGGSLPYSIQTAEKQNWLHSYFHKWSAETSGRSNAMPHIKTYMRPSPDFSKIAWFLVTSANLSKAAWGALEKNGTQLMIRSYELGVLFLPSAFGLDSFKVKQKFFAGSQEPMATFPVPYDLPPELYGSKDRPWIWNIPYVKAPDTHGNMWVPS
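Enzyme-compound mixtures sat 15 min at room temperature, followed by a 5 min reaction with 15 nM final substrate and 10 min with AlphaScreen beads. Recombinant human Tdp1 was used at 1 nM final.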
Rango release inh – qHTS Assay for Inhibitors of RanGTP induced Rango (Ran-regulated importin-beta cargo) - Importin beta complex dissociation. Potency, µM (top dose mostly 46.1 µM), for inactives: top-dose activity change, negative = inhibition. Snurportin-1 (Homo sapiens) + GTP-binding nuclear protein Ran (Homo sapiens) + Importin …. Biochemical FRET Rango-importin beta, RanGTP-induced dissociation. 340,000 tested, 0.071% active. AID 540253, 2011; calls by dose curve; further: % of control where 0% means no effect; nearly all actives have a fitted effect of over 45% in size
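Two FRET readings bracket the reaction: one 5 min after compound meets Rango–importin beta, another 45 min after RanGTP-RCC1 (0.6 uM Ran, 0.2 uM RCC1, 2 mM GTP) is added. Only the second defines inhibition.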
PTAP TSG101 blk – qHTS Assay for Iinhibitors of HIV-1 Budding by Blocking the Interaction of PTAP/TSG101; Tumor susceptibility gene 101 protein (Homo sapiens), Q99816; Fluorescence polarization, FITC-PTAP peptide / Tsg101 binding; Potency, µM (highest dose often 115 µM), for inactives: at the top dose activity change, negative = inhibition, most hits filed as inhibitors; 340,000 tested, under 10 active; active means well fitted inhibition curve with a large enough effect in the main read-out, with a control signal flat, not every such curve was filed as active; inconclusive means small, poorly fitted or top-dose-only effect, or effect the other way, or a change in a side signal; inactive means no such curve, though single readings can be large or run the other way; further: % of control where 0% means no effect
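Tsg101 binding domain (10 uM final) was mixed with compound and a FITC-labeled PTAP peptide (50 nM final) in HEPES pH 7.5 buffer with NaCl, Tween 20, EDTA and TCEP; fluorescence polarization was read after 20 min at r.t.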
ALOX12 inh – Primary qHTS assay for inhibitors of human arachidonate 12S-lipoxygenase (ALOX12): Round 2; AID 1671190, 2021; Potency, µM (titrated, usually from 108 µM), for the others: at the highest dose activity change, negative = inhibition, most hits filed as inhibitors; 580,000 tested, 1.1% active; purified 12hLO, xylenol orange hydroperoxide absorbance; Polyunsaturated fatty acid lipoxygenase ALOX12 (Homo sapiens), P18054; further: on the % scale 0 is the no-effect control and ±100 the full control effect
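Purified human 12hLO (150 nM final) in 25 mM Hepes, 0.01% Triton X-100, pH 7.0 was preincubated 15 min at room temperature with compound. Then 40 uM arachidonic acid was added, 30 min. Hydroperoxide was read by Fe-XO absorbance ratio 573/405 nm.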
Starred values were filed as active, the others as inactive; ? = inconclusive; / = no result given; ! = a repeat was not active; [ ] = dose if it differs, or a comment. This is a sample that favours compounds with a hit; in the whole collection about 2.4% have one here. Unless noted, the call rests on the fitted dose curve; in most records, active means well fitted curve in the direction sought with a large enough effect; inconclusive means small, poorly fitted or top-dose-only effect, or another doubt; inactive means no such curve, though single readings can be large; an effect the other way counts as inactive or inconclusive. Potency means the concentration at half of the fitted maximal effect.

SMILES	ClpP mod	Rango-impB inh	TDP1 inh	Rango release inh	PTAP TSG101 blk	ALOX12 inh
CNC(=O)c1cc(S(=O)(=O)N2CC(C)OC(C)C2)ccc1N1CCCCC1 (stereo not drawn)	-3%	1%	2%	3%	-1%	4%
COC(=O)c1ccc(COc2ccc3ccc(=O)oc3c2)o1	3%	-4%	/	-3%	-3%	-7%
CN1[C@@H](CCC(=O)NCc2ccc(F)cc2)CNC(=O)[C@@H]2[C@H]1CCN2Cc1ccc(S(C)(=O)=O)cc1	/	/	/	/	/	27%
Cc1nc(-c2coc3c(CN(C)C)c(O)ccc3c2=O)cs1	32µM*	0%	2%	1%	-10%	1%
COc1ccccc1-n1c(-c2cc(-c3ccc(F)cc3)n[nH]2)n[nH]c1=S	/	-2%	1%	-3%	1%	40µM*
Cc1ccc2c(CC(=O)N(C)c3c(N)n(Cc4ccccc4)c(=O)[nH]c3=O)coc2c1	25µM*	0%	4%[0.505 µM]	0%	-2%	?
COc1ccc(CN(CCN(C)C)c2ccccn2)cc1	-2%	?	8%	17%	2%	16%
COC(=O)N(C)Cc1ccccc1C(F)(F)F	/	/	/	/	/	10%[176 µM]
COCCSc1nc2c(c(=O)[nH]c(=O)n2C)n1CCCc1ccccc1	-3%	-3%	6%	-10%	-7%	28µM*!
Cc1ccc(NC(=O)C(C)Sc2ncnc3c2sc2nc4c(cc23)COC(C)(C)C4)cc1 (stereo not drawn)	/	/	/	/	/	-4%
F[C@@H]1CN(Cc2cnc3ccccc3c2)C[C@@H]1OCc1nc2ccccc2[nH]1	/	/	/	/	/	13%[176 µM]
Cc1ccc(-c2c[nH]c(=S)n2-c2ccccc2)cc1	-5%	-1%	9%	16%	0%	?
CN1CCN(C2CN(Cc3cn(Cc4cccc(Cl)c4)nn3)S(=O)(=O)C2)CC1 (stereo not drawn)	-2%	/	/	/	/	?
CCCN(Cc1cc2cc(OC)ccc2[nH]c1=O)C(=O)c1ccncc1	32µM*	-1%	5%	1%	0%	3%
O=c1oc2cc(OCc3ccc([N+](=O)[O-])cc3)ccc2c2c1CCCC2	-7%	?	-6%	-6%	-2%	0%
CNC(=S)N/N=C/c1cn(CCOc2ccc(OC)cc2)c2ccccc12	-1%	3%	8%	9%	-3%	40µM*
COc1ccc(Sc2ccc(/C=C3\C(=O)NN(c4ccccc4)C3=O)o2)cc1	-1%	?	8%	?	-1%	28µM*
CCCCN1C(=O)CCc2cc(NS(=O)(=O)CCC)ccc21	/	/	/	/	/	-4%
CC(C)CN(CC(=O)NC(=O)NC(C)(C)C)C1CC1	/	/	/	/	/	32%
CC(=O)NC1(C)CCCN(Cc2cccc(-c3c(C)noc3C)c2)C1 (stereo not drawn)	/	/	/	/	/	40µM*
Cc1ccccc1NS(=O)(=O)c1ccc2[nH]cc(C(=O)N3CCCCC3)c(=O)c2c1	4%	/	22µM*	/	/	2%
C[C@@H]1CN(C(=O)c2ccc3c(c2)NC(C)(CNc2ccccc2)CO3)C[C@H](C)O1 (stereo partly drawn)	/	/	/	/	/	9%[176 µM]
c1ccc(-c2nnc(-c3ccco3)o2)cc1	14µM*	-2%	2%	-5%	-7%	32%
Cc1ccccc1NC(=O)N1CCCC(Cn2cnc3cccnc32)C1 (stereo not drawn)	/	/	/	/	/	12%
Cc1c(NC(=O)C2CCN(S(=O)(=O)Cc3ccccc3)CC2)c(=O)n(-c2ccccc2)n1C	/	/	/	/	/	14%
SMILES	ClpP mod	Rango-impB inh	TDP1 inh	Rango release inh	PTAP TSG101 blk	ALOX12 inh
CC(C)CCC(CCNC(C)c1cccs1)C1CCOC(C)(C)C1 (stereo not drawn)	/	/	/	/	/	1.8µM*
CC(C)CNC(=O)c1cc2cn(C3CC3)cc2s1	/	/	/	/	/	13%
O=c1[nH]c(C2CCCN(Cc3ccc(OC(F)(F)F)cc3)C2)nn1-c1ccc(Cl)cc1 (stereo not drawn)	/	/	/	/	/	11%
Cc1ccc(NC(=O)CN2C(=O)N/C(=C/c3cccn3-c3ccc(C(=O)O)cc3)C2=O)cc1	-6%	?	0.89µM*	-16%	-15%	?
COc1ccc(OCC(O)CN2CCC(CN3C(=O)c4cccc5cccc(c45)C3=O)CC2)cc1 (stereo not drawn)	/	6%	3%	-7%	1%	0%
COc1ccc(C2c3c(n[nH]c3C)Nc3[nH]c(=O)[nH]c(=O)c32)c(OC)c1 (stereo not drawn)	/	/	/	/	/	-6%
Cc1ccc(NC(=S)NCC2(C)CC(NC(=S)Nc3ccc(C)cc3C)CC(C)(C)C2)c(C)c1 (stereo not drawn)	/	/	/	/	/	7.1µM*
O=C(CCN1C(=O)C2C3C=CC(C3)C2C1=O)N1CCN(c2ccccn2)CC1 (stereo not drawn)	16µM*	4%	3%	-9%	-7%	5%
O=C1C(Cl)=C(N2CCCC2)C(=O)N1c1ccc(F)cc1	25µM*	?	/	-21%	-1%	0%
Cc1cc(=O)oc2cc(OCC3CC(c4ccc(Br)cc4)=NO3)ccc12 (stereo not drawn)	28µM*	3%	2%	10%	0%	-14%
CCNC(=O)O[C@@H]1CO[C@H]2[C@@H]1OC[C@@H]2NC(=S)Nc1ccc(N(C)C)cc1	/	/	/	/	/	112µM*
CN1C(=O)C(n2ccc3ccccc32)c2cccc(F)c21 (stereo not drawn)	/	/	/	/	/	-25%
COc1cccc(C(=O)/C(C#N)=C\c2ccc(F)c(Br)c2)c1	/	/	/	/	/	18µM*
O=C(COC(=O)c1cc2c(s1)CCCC2)Nc1ccc(Cl)cn1	0%	-4%	1%	-20%	-6%	-10%
COc1ccccc1-n1c(SCC(=O)NCC2CCCO2)nc2c([nH]c3ccccc32)c1=O (stereo not drawn)	-19%	0%	4%	-1%	-3%	35µM*
CCOC(=O)N1CCN(C(=O)c2cc(-c3ccc(OCC)cc3)nc3ccccc23)CC1	28µM*	-2%	0%	-9%	-3%	-4%
CC(=O)c1cccc(S(=O)(=O)Nc2cccnc2)c1	/	2%	7%	28%	-1%	8.9µM*
COc1ccc(CNc2oc(-c3ccc(COc4ccc(Cl)cc4)o3)nc2C#N)cc1	13µM*	/	5%	/	/	-18%
COc1cccc(C2Cn3nnc(-c4nc(-c5cccc(F)c5)no4)c3CO2)c1 (stereo not drawn)	/	/	/	/	/	-1%
NC(=O)c1c(NC(=O)c2ccccc2)sc2c1CCc1ccccc1-2	32µM*	1%	6%	-9%	-4%	24%
C=C(C)[C@@H]1CCC2(C(=O)OC)CC[C@]3(C)C(CCC4[C@@]5(C)C/C(=C\c6ccccc6)C(=O)C(C)(C)C5CC[C@]43C)C12 (stereo partly drawn)	/	/	/	/	/	-1%
O=C(CCN1CCN(C(=O)c2ccco2)CC1)Nc1ccc(F)cc1	-2%	4%	1%	4%	-3%	-2%
Cc1cc2n(n1)C(c1sccc1C)Nc1ccccc1-2 (stereo not drawn)	18µM*	4%	0%	1%	1%	0%
